This passage reports growth results from PubChem BioAssay (NCI).

The panel holds about 83,000 compounds, 20% with a hit somewhere; the sample as a whole holds those more often.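 The endpoint reported here, percent growth, reads 100 for growth as untreated, 0 for no net growth and -100 for all cells dead.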 The source made the active and inactive calls.

The assay has as its system T-47D breast. The assay can be described thus: NCI-60 one-dose screen, 48 h (100 = growth as untreated, 0 = no growth, -100 = all killed). Conditions: 10 µM unless noted. The procedure: Growth inhibition of the T-47D human tumor cell line is measured as a screen for anti-cancer activity. Cells are grown in 96 well plates and exposed to the test compound for 48 hours. Compounds are tested at a single concentration, which is 10^-5 M for most compounds. The reported endpoint is percent growth (GI% or GIPRCNT), where numbers from 0 - 100% represent growth inhibition, and numbers from -100% - 0 represent cell death. For example, a value of 40 represents 60% growth inhibition. A value of 0 means no net growth occurred over the course of the experiment. A value of -40 indicates 40% of cells at the beginning of the experiment died by the end of the experiment. A value of -100 means all cells are dead at the end of the experiment.
NCI-60 Human Tumor Cell Lines Screen was performed using the standard one-dose NCI protocol, which is described in more detail at https://dtp.cancer.gov/discovery_development/nci-60/default.htm.
Compounds with GIPRCNT values below 10 were considered active. Activity score was based on GIPRCNT using the following formula: […]
Score is 0 for GIPRCNT values of 100 or above, 50 for GIPRCNT values of 0, and 100 for GIPRCNT values of -100.
With `CCOC(=O)c1cc(C(=O)c2cc(OC)c(OC)c(OC)c2)n2ccc(-c3ccncc3)cc12`, the growth is 84.1% (inactive). For `OCc1cccc(-c2ccc3ncc(-c4nc(NC5CC5)ncc4F)n3c2)c1` the value was -2.9% (active).

For the molecule `Cc1ccc(Sc2oc(-c3ccc(C)cc3)nc2[P+](c2ccccc2)(c2ccccc2)c2ccccc2)cc1`, the growth was 1.57% (active).

As to `O=C1c2cccc3cccc(c23)C(=O)N1N1C(=O)c2cccc3c(N4CCOCC4)ccc(c23)C1=O`, the growth was 91.7% (inactive). With `CCCCCCCCCCCCCCCCCCOc1ccccc1CC(=O)OCC[N+]1(C)CCCC1` the figure was 62% (inactive).

As to `Cc1ccc(Cc2cnc(NC(=O)c3cc(Br)cs3)s2)cc1`, the growth was 44.4% (inactive). With `COc1ccc(-c2csc(N(C(=O)N3CCN(c4cc5c(cc4F)c(=O)c(C(=O)O)cn5C4CC4)CC3)c3ccccc3)n2)cc1` the figure was 17.1% (inactive); with `CC(=O)[C@@H]1CCC=C2CC[C@]3(C)[C@@H](CC[C@@H]4[C@@]5(C)CCCNC(C)(C)[C@@H]5CC[C@]43C)[C@H]21`, 33.9% (inactive); with `Brc1ccc(-n2cc(-c3nn[nH]n3)c(-c3cccs3)n2)cc1`, 95.6% (inactive). For `CCC(=C(c1ccc(OCCN2CCCC2)cc1)c1ccc(OCCN2CCCC2)cc1)c1ccc(Cl)cc1` the value was -41.6% (active); for `COc1ccc(NC(=O)c2sc3nc(C)c(C(=O)/C=C/c4cccc(OC)c4)cc3c2N)cc1`, 49.5% (inactive); for `OCCOCCN(Cc1ccccn1)Cc1cc(I)cc(I)c1O`, 93.9% (inactive). Take `COC(=O)c1ccc2c(c1)C(=O)c1c-2n(CCCN)c(=O)c2cc([N+](=O)[O-])ccc12`: the growth was -80.3% (active). For `COc1cc(CNC(=O)/C=C/C=C/c2ccc3c(c2)OCO3)ccc1OCc1cn(-c2ccc(C)c(C)c2)nn1` the value was 80.5% (inactive); for `O=C(CCC(=O)N/N=C/c1ccccc1O)N/N=C/c1ccccc1O`, 51.5% (inactive); for `O=c1oc2ccc([N+](=O)[O-])cc2cc1Br`, 101% (inactive). Consider `CCCCNC(=O)Oc1ccc(/C(=C(/CC)Cc2ccccc2)c2ccc(OCCN3CCCCCC3)cc2)cc1`, for which the growth is -24.9% (active). On to `O=c1c2cc(-c3ccccc3)sc2nc2sc(-c3ccccc3)nn12`, for which the growth is 99.3% (inactive). Regarding `Brc1c2c(c(Br)c3ccccc13)CCCC2`, the growth was 84.4% (inactive). `CCN(CC)CCNC(=O)c1cn2ncnc(Oc3ccc(NC(=O)Nc4ccc(Cl)c(C(F)(F)F)c4)c(F)c3)c2c1C`: the growth was 64.5% (inactive). With `CCCCCCC1(C)NCCO1` (stereo not given) the figure was 108% (inactive); with `CCCCC(=O)Nc1ncc(Cc2ccc(Cl)cc2)s1`, 56.4% (inactive). With `N#Cc1cnc(NCCc2ccncc2)nc1-n1cnc2ccccc21` the figure was 54.5% (inactive); with `CC1(C)CC2=C3C=C[C@@H]4[C@@]5(C)CCC(=O)C(C)(C)[C@@H]5CC[C@@]4(C)[C@]3(C)CC[C@@]2(C(=O)O)CC1=O`, 74.4% (inactive). Consider `O=C(Nc1ncc(Cc2ccc(Cl)c(C(F)(F)F)c2)s1)c1ccc2nnsc2c1`, for which the growth is 24.8% (inactive).

In the case of `CCOC(=O)c1[nH]c(=O)c2c(C)nc(-c3ccccc3)cc2c1O`, the growth was 101% (inactive). With `N#CC1=C(N)Oc2c(sc3c(F)cccc23)C1c1ccc(F)cc1` (stereo not given) the figure was 42.5% (inactive); with `Cc1nc2sc(C(=O)Nc3ccccc3)c(N)c2cc1C(=O)c1ccccc1`, 46.3% (inactive); with `Nc1ncnc2c1N=C(c1ccc(Cl)cc1)CC(c1ccc3c(c1)OCO3)N2` (stereo not given), 93.8% (inactive).

With `COc1ccc(C(=O)C2C(c3ccc(OC)cc3)CN(C)C23C(=O)Nc2ccccc23)cc1` (stereo not given), the growth was 85.8% (inactive). For `CN1CCN(Cc2ccc3c(NNC(=O)c4ccccc4)nc4cc(F)ccc4n23)CC1` the value was 24.7% (inactive); for `C[C@H](NC(=O)[C@@H](C)N)[C@H](Oc1ccc2c(cnn2-c2ccc(F)cc2)c1)c1ccc2c(c1)OCCO2`, 36.2% (inactive). For `CCCCCCCCn1ccc2cc(NC(=O)Cn3cc(CN4CCCCC4)nn3)ccc21` the value was -14.1% (active). For `COc1cc(-c2cc(-c3cccs3)c(C#N)c(N3CCOCC3)n2)cc(OC)c1OC` the value was 89% (inactive). Consider `O=C(Nc1nn(-c2ccc(Cl)cc2Cl)nc1-c1ccccc1)c1ccccc1`, for which the growth is 103% (inactive). With `O=S(=O)(Nc1ccccc1)c1ccc(C2CC3(Cl)C(Cl)=C(Cl)C2(Cl)C3(Cl)Cl)cc1` (stereo not given) the figure was 29.4% (inactive). `CCCCCCCCCCCCCCCC(N)c1ccccc1` (stereo not given): the growth was 33.5% (inactive). For `Cc1ccc(-c2nn(-c3ccccc3)cc2C=C2C(=O)ON=C2C(C)C)cc1`, the growth was 78.6% (inactive). With `C=C(C)[C@@H]1CC[C@]2(C)[C@H](CC=C3[C@@H]4[C@H](C)[C@@H](C)CC[C@]4(CO)CC[C@]32C)[C@@]1(C)CCCN` the figure was -34.1% (active). On to `Cc1c(-n2nnc(-c3nc4ccccc4s3)c2N)c(=O)n(-c2ccccc2)n1C`, for which the growth is 94.6% (inactive).
